Results: PubChem BioAssay
Records with an inconclusive call do not appear. The source made the active and inactive calls.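 Rule for the calls, unless noted: active = binding below the plate cutoff, the plate median minus 3 SD, with a reading above zero; inconclusive = below the plate cutoff but reading exactly zero; inactive = the rest.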

Legend:
[1] = yeast TOR pathway RPL19A-GFP modulators, primary screen, cell-based, S. cerevisiae, multiplex flow cytometry (AID 1862; in the data active = percent of DMSO control GFP below about 86%;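 note: lower values mimic rapamycin by blocking the RPL19A rise seen in DMSO cells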); conditions: S. cerevisiae RPL19A-GFP strain, flow cytometry fluorescence, 3 h; at 10 µM; stronger effect = lower value
[2] = modulators of MEP2-GFP levels in yeast, primary screen, S. cerevisiae, multiplex flow cytometry (AID 1867;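 active = GFP response, as percent of the DMSO control, above the screen-wide mean plus 3 SD, about 139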;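 note: median GFP channel fluorescence of barcode-gated MEP2-GFP cells measured by flow cytometry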); conditions: S. cerevisiae MEP2-GFP strain, 3 h, at 10 µM, stronger effect = higher value, 100% means same as DMSO wells
[3] = modulators of CIT2-GFP expression in yeast, primary screen, S. cerevisiae, GFP fusion, multiplex flow cytometry (AID 1870;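 active = percent response above a set limit, the screen-wide mean plus 3 SD, cut at about 130% in these data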;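 note: barcoded CIT2-GFP strain pooled with four other GFP strains with rapamycin as positive control; median GFP fluorescence per well over plate mean of DMSO wells so 100% = DMSO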); conditions: 3 h, at 10 µM, stronger effect = higher value
[4] = modulators of LAP4-GFP expression in yeast, primary screen, S. cerevisiae, multiplex flow cytometry (AID 1873;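 active = GFP signal, as percent of the solvent control, above the screen mean plus 3 SD, about 149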); conditions: 3 h, at 10 µM, stronger effect = higher value
[5] = modulators of AGP1-GFP expression in yeast TOR pathway, primary screen, cell-based, multiplex flow cytometry, S. cerevisiae (AID 1887;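 active = GFP signal above the screen-wide mean plus 3 SD, that is over about 124.5% of the solvent control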;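 note: AGP1-GFP fusion strain of S. cerevisiae within a five-strain barcoded multiplex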); conditions: 3 h, at 10 µM, stronger effect = higher value
[6] = inhibitors of CD8+ T cell-vesicle binding, pilot screen, LFA-1/ICAM-1 modulator project, MLPCN validation set, flow cytometry (AID 2523;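 active = response below a set limit, under 55% cells CD8-positive and vesicle-bound, and CD8 cells' 90th-percentile brightness under 279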;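 for vesicle binding response: mean PE anti-B7-1 fluorescence of CD8+ cells relative to row control; 100% = QL9-loaded vesicles with DMSO vehicle in the same plate row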); conditions: 2C mouse CD8+ T cells, at 7 µM, stronger effect = lower value; double positive events: measured here: CD8+/vesicle+ event percentage
[7] = target: Integrin beta-1 (Homo sapiens) + Integrin alpha-4 (Homo sapiens) (UniProt P13612+P05556); test: inhibition of HUTS-21 binding to VLA-4, pilot screen, VLA-4 allosteric modulator project, U937 cells, HUTS-21 mAb, flow cytometry, validation set (AID 2674;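 active = inhibition above 50%, about 3 SD of the validation set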;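 note: antibody binding induced by the VLA-4 ligand LDV present at three times its Kd; 0% = LDV ligand with antibody and no compound and 100% = antibody without LDV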); conditions: HUTS-21 LIBS mAb binding, at 6.7 µM, stronger effect = higher value, binding induced by LDV ligand
Sequence of Integrin beta-1 (Homo sapiens) + Integrin alpha-4 (Homo sapiens) (P05556 whole entry, looked up): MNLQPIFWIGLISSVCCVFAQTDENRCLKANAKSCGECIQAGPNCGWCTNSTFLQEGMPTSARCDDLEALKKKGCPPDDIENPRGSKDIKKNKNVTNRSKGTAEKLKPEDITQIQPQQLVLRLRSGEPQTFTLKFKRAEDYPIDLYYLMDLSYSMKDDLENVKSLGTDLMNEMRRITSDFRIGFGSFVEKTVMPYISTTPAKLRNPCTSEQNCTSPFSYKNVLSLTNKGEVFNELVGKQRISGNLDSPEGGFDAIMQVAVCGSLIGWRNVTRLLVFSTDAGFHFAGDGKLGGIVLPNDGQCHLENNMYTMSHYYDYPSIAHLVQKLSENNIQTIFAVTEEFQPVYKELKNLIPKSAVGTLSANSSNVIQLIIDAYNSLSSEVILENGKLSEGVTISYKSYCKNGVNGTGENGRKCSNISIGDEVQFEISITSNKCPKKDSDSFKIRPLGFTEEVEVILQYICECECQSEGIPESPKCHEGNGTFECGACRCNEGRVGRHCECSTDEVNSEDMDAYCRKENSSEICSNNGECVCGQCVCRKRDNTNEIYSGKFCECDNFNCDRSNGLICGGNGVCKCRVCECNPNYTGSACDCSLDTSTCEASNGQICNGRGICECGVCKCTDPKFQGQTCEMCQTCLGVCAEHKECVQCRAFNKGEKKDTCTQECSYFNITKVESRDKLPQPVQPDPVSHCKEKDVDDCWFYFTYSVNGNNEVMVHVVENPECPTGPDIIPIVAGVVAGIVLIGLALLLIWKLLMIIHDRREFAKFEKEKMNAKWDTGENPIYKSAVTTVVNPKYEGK
Sequence of Integrin beta-1 (Homo sapiens) + Integrin alpha-4 (Homo sapiens) (P13612 whole entry, looked up): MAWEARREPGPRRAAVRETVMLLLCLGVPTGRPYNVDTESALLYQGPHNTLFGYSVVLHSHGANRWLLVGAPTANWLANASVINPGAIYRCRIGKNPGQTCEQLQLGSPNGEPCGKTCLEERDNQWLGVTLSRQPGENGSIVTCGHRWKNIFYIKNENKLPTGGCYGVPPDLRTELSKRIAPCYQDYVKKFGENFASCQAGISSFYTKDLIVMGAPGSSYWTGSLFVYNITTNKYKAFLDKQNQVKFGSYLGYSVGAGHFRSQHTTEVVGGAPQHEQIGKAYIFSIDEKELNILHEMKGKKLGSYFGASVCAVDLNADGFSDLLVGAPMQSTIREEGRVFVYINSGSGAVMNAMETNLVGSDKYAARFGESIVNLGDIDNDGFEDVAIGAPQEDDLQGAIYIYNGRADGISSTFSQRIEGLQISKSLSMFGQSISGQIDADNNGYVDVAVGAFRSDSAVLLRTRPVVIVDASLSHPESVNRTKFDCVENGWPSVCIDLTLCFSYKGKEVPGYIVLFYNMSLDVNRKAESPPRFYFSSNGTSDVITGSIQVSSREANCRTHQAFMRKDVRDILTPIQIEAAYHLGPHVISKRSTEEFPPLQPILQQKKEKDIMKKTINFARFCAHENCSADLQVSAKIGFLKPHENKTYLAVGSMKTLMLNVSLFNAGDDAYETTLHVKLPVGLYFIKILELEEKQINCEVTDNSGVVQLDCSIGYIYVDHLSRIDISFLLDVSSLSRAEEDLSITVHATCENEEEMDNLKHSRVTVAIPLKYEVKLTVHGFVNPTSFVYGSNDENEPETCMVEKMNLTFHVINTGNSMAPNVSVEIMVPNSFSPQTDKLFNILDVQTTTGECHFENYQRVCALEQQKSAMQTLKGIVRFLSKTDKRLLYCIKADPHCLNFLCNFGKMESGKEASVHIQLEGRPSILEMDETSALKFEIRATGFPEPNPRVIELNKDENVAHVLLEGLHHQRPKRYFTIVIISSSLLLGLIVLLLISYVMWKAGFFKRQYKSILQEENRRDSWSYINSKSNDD

[8] = superoxide lowering in aged yeast cells, pilot screen, validation compound set (AID 2706;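 active = superoxide response below 65% of plate, a cut near 3 SD across the whole screen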;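 note: yeast exposed to compound for one week at 30 degrees C before staining; 100% = mean of all compound wells on the same plate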); conditions: S. cerevisiae aging, superoxide DHE fluorescence; at 10 µM; stronger effect = lower value
[9] = target: Beta-adrenergic receptor kinase 1 (Homo sapiens) (UniProt P25098); test: GRK2 binders displacing RNA aptamer, biochemical, validation, human GRK2, bead flow cytometry (AID 488806;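 active = aptamer binding inhibition above 30%, about 3 SD of noise from non-fluorescent compounds; inactive = inhibition at or below 30%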); conditions: bead-bound GRK2, FAM-aptamer displacement, at 10 µM, stronger effect = higher value
Sequence of Beta-adrenergic receptor kinase 1 (Homo sapiens) (P25098 whole entry, looked up): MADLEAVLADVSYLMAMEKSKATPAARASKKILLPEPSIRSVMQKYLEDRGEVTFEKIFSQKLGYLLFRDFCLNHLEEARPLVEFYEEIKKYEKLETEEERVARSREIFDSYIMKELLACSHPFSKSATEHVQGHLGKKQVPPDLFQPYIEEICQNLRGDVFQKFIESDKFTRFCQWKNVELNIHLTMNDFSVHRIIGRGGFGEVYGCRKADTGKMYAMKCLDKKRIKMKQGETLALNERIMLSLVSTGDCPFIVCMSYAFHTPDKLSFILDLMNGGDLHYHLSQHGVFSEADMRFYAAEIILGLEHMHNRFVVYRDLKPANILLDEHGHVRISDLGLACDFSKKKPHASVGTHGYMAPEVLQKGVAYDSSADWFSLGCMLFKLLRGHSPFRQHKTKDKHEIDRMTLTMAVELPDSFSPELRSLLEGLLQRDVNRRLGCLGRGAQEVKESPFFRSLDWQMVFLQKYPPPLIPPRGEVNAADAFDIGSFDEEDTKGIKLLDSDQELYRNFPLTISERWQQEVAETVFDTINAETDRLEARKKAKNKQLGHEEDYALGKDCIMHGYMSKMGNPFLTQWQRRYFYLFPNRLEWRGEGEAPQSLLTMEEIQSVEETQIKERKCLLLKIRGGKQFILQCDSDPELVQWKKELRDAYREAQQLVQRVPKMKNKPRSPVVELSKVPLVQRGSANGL

[10] = target: Beta-2 adrenergic receptor (Homo sapiens) (UniProt P07550); test: beta2AR agonists driving receptor internalization, pilot screen, cell-based, FAP fluorogen, flow cytometry, validation set (AID 504459;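 active = percent response above 42, roughly 3 SD of non-fluorescent test compounds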;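 note: agonist-driven loss of surface beta2AR via internalization measured by FAP dye flow cytometry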); conditions: Am2.2-beta2AR cells, FAP surface receptor flow cytometry; at 10 µM; stronger effect = higher value
Sequence of Beta-2 adrenergic receptor (Homo sapiens) (P07550 whole entry, looked up): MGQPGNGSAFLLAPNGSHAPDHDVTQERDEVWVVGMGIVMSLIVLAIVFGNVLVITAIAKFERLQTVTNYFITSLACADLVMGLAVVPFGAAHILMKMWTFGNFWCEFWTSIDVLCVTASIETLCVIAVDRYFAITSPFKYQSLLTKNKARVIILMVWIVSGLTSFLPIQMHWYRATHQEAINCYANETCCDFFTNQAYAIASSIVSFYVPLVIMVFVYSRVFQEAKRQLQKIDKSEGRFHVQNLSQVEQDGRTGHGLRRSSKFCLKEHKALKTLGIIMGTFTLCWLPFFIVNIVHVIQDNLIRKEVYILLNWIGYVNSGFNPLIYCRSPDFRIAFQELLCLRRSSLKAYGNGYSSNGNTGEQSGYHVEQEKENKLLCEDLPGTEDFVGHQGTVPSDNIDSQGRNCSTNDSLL

[11] = target: AP-2 complex subunit beta (Homo sapiens) (UniProt P63010); test: inhibitors of arrestin peptide binding to AP2, pilot screen, biochemical, validation set, GST-AP2 beads, flow cytometry (AID 504541;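 active = inhibition above 54%, about 3 SD of non-fluorescent compounds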;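 note: AP2 carries R879A mutation and is captured from E. coli lysate; bead-bound FITC arrestin peptide fluorescence measuring arrestin peptide binding to AP2; 0% = DMSO wells and 100% = excess unlabeled arrestin peptide control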); conditions: FITC arrestin peptide, at 10 µM, stronger effect = higher value, AP2 beta2 appendage fragment, R879A mutant
Sequence of AP-2 complex subunit beta (Homo sapiens) (P63010 whole entry, looked up, the tested form may be a part, one chain of several): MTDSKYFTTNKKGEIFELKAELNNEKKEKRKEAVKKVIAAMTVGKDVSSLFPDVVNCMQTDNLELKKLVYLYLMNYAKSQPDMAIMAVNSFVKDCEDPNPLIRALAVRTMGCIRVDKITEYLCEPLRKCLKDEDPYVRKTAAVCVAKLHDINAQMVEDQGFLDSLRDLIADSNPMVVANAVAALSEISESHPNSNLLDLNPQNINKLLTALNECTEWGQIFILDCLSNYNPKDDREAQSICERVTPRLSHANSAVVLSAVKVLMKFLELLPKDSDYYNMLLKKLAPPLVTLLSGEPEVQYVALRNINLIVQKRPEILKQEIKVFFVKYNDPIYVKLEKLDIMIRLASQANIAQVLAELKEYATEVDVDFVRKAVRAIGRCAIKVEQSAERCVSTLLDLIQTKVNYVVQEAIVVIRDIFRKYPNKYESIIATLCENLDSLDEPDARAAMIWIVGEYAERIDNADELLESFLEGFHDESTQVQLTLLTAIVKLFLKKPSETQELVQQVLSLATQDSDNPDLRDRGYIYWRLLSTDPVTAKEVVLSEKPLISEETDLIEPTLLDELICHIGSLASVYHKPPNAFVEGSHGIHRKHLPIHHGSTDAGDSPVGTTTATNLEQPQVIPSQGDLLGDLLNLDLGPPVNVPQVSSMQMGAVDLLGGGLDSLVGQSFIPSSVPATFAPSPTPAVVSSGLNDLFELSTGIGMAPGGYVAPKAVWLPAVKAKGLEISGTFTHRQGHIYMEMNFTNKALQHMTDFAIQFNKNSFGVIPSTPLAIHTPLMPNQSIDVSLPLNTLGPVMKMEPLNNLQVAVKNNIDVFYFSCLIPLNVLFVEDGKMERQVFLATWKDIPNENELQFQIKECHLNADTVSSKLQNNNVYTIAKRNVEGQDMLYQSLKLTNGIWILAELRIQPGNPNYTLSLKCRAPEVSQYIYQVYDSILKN

[12] = yeast V-ATPase proton transport modulators, S. cerevisiae, pHLuorin, HTS validation (AID 504600; in the data active = response above about 15%;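 note: plate controls were DMSO for no effect and reference compound for full effect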); conditions: S. cerevisiae pHLuorin cytosolic pH, at 10 µM, stronger effect = higher value
[13] = test system: anti-desmoglein-3 scFv antibody binding to human DSG3; test: inhibitors of anti-DSG3 scFv binding to DSG3, pilot screen, biochemical, validation compound set, bead-based, flow cytometry (AID 588368); conditions: Protein G beads, DSG3-Fc, scFv-GFP binding, at 10 µM, stronger effect = lower value;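 note: signal is the median channel fluorescence of bead-bound GFP antibody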
[14] = inhibitors of fungal efflux pumps CDR1, CDR2, MDR1, pilot screen, validation compound set, multiplex, phenotypic (AID 588506;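 active = efflux inhibition above 0.42, the validation set average plus 4 SD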;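 note: Nile Red retained in cells so higher fluorescence means more efflux inhibition; 0 = negative control wells and 1 = enniatin B 25 µM full block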); conditions: S. cerevisiae pump-expressing triplex, Nile Red efflux flow cytometry; at 10 µM; stronger effect = higher value; the pumps come from Candida albicans
[15] = target: ATP-binding cassette sub-family B member 6 (Homo sapiens) (UniProt Q9NP58); test: ABCB6 transporter inhibitors, pilot screen, K562-ABCB6 cells, flow cytometry, validation set (AID 588550;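 active = inhibition above the screen-wide mean plus 3 SD, about 51%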;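 note: 0% = DMSO wells and 100% = benzethonium chloride 70 µM positive control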); conditions: K562-ABCB6 porphyrin accumulation, 1 h, at 10 µM, stronger effect = higher value
Sequence of ATP-binding cassette sub-family B member 6 (Homo sapiens) (Q9NP58 whole entry, looked up): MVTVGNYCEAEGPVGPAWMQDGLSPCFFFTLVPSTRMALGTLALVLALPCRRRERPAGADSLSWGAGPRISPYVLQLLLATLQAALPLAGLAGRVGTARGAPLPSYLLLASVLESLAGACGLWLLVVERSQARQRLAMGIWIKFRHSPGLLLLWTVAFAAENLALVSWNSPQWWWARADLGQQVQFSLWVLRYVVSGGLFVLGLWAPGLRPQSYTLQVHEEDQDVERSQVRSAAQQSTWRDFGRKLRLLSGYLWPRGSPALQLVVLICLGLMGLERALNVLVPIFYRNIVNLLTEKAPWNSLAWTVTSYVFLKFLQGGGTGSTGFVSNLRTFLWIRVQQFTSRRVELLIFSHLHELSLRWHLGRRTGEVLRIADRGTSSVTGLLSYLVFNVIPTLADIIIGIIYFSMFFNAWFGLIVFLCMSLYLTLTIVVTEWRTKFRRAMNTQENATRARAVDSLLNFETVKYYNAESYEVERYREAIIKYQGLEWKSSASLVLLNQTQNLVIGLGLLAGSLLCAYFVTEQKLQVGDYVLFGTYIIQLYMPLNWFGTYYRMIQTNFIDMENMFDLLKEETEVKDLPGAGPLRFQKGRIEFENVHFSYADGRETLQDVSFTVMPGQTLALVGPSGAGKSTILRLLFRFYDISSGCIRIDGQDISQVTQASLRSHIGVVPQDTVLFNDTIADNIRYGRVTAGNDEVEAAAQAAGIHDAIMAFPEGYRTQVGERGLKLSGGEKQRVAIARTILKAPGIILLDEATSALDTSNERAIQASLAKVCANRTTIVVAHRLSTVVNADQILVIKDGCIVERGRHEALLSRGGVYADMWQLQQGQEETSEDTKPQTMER

[16] = promoters of myeloid differentiation in arrested cells, primary screen, cell-based, GFP/MAC1 double positive, flow cytometry, validation set (AID 588685;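 active = differentiation response of at least 50%, scaled between solvent and reference control, from cells with both markers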;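 note: compound exposure lasts four days before antibody staining and flow analysis; 0% = DMSO wells and 100% = 5 µM fulvestrant positive control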); conditions: ER-HoxA9 marrow cells, stronger effect = higher value, normalized: vehicle 0, fulvestrant 100

SMILES | percent of DMSO control GFP [1] | GFP response vs DMSO [2] | percent response of DMSO control [3] | GFP response vs DMSO [4] | GFP response, % of DMSO [5] | double positive events [6] | vesicle binding response [6] | inhibition [7] | superoxide response (% of plate) [8] | aptamer binding inhibition [9] | response [10] | inhibition [11] | response [12] | binding (% of control) [13] | efflux inhibition (fraction of control) [14] | inhibition [15] | differentiation response [16]
CCOC(=O)c1oc2cc(O)cc(C)c2c(=O)c1-c1cscn1 | 100% (inactive) | 105% (inactive) | 91% (inactive) | 119% (inactive) | 102% (inactive) | 58.7% | 182% (inactive) | 3.67% (inactive) | 101% (inactive) | 4% (inactive) | -3.97% (inactive) | 24.6% (inactive) | -5.59% (inactive) | 101% (inactive) | -0.06 (inactive) | 3% (inactive) | 5.6% (inactive)
CN(C)CCCN1c2ccccc2Sc2ccccc21 | 98.1% (inactive) | 102% (inactive) | 99.6% (inactive) | 107% (inactive) | 120% (inactive) | 61.4% | 202% (inactive) | 44% (inactive) | 96.9% (inactive) | -3% (inactive) | 0.87% (inactive) | 7.22% (inactive) | -5.2% (inactive) | 102% (inactive) | -0.09 (inactive) | 8% (inactive) | 23.6% (inactive)
COc1ccc(CN2CCCCC2C(=O)Nc2ccc(OC)c(OCC(C)C)c2)cc1OC (stereo not given) | 100% (inactive) | 103% (inactive) | 101% (inactive) | 90.7% (inactive) | 104% (inactive) | 54.3% | 29% (active) | -0.45% (inactive) | 95% (inactive) | 2% (inactive) | -10.2% (inactive) | 18.5% (inactive) | -0.65% (inactive) | 95.9% (inactive) | -0.35 (inactive) | 4% (inactive) | 2.2% (inactive)
Cc1oncc1C(=O)Nc1ccc(C(F)(F)F)cc1 | 95.7% (inactive) | 98.6% (inactive) | 101% (inactive) | 124% (inactive) | 105% (inactive) | 57.4% | 171% (inactive) | 3.99% (inactive) | 101% (inactive) | 10% (inactive) | -21.8% (inactive) | -2.96% (inactive) | 6.73% (inactive) | 96% (inactive) | -0.04 (inactive) | -7% (inactive) | -4.99% (inactive)
N#CCC(N)=C(C#N)C#N | 91.5% (inactive) | 120% (inactive) | 111% (inactive) | 82.5% (inactive) | 91.7% (inactive) | 60.1% | 188% (inactive) | -4.21% (inactive) | 108% (inactive) | 9% (inactive) | -2.94% (inactive) | -8.05% (inactive) | 1.3% (inactive) | 101% (inactive) | -0.02 (inactive) | -45% (inactive) | -5.73% (inactive)
CC(C)C1CC(CCNCc2ccc(N(C)C)cc2)(c2ccccc2)CCO1 (stereo not given) | 95.2% (inactive) | 105% (inactive) | 118% (inactive) | 76.5% (inactive) | 87.7% (inactive) | 58.6% | 200% (inactive) | 9.37% (inactive) | 112% (inactive) | -4% (inactive) | 3.92% (inactive) | -7.09% (inactive) | 0.42% (inactive) | 111% (inactive) | -0.09 (inactive) | 8% (inactive) | -1.64% (inactive)
COc1ccccc1OS(=O)(=O)c1ccc(NC(C)=O)cc1 | 87.1% (inactive) | 123% (inactive) | 101% (inactive) | 82.5% (inactive) | 103% (inactive) | 57.8% | 65.7% (inactive) | 10.3% (inactive) | 97% (inactive) | 2% (inactive) | -16.4% (inactive) | -11.8% (inactive) | -0.65% (inactive) | 101% (inactive) | -0.35 (inactive) | 4% (inactive) | -4.09% (inactive)
O=C1OC(c2ccccc2)=C/C1=C/c1cccs1 | 106% (inactive) | 99.3% (inactive) | 105% (inactive) | 86.1% (inactive) | 97.3% (inactive) | 64.9% | 212% (inactive) | -2.53% (inactive) | 97.6% (inactive) | 1% (inactive) | -7.02% (inactive) | 6.48% (inactive) | -2.38% (inactive) | 93.3% (inactive) | -0.1 (inactive) | -5% (inactive) | 3.18% (inactive)
CN(C)[C@@H]1C(=O)C(C(N)=O)=C(O)[C@@]2(O)C(=O)C3=C(O)c4c(O)ccc(Cl)c4[C@@H](O)[C@H]3C[C@@H]12 | 104% (inactive) | 105% (inactive) | 98.3% (inactive) | 104% (inactive) | 109% (inactive) | 59.2% | 122% (inactive) | -7.93% (inactive) | 96% (inactive) | 10% (inactive) | -15.7% (inactive) | 10.7% (inactive) | -7.23% (inactive) | 101% (inactive) | -0.17 (inactive) | -10% (inactive) | 8.8% (inactive)
CC1(C)CC(CC(=O)O)(c2ccc(Cl)cc2)CCO1 (stereo not given) | 86% (inactive) | 126% (inactive) | 96.6% (inactive) | 85.3% (inactive) | 92.8% (inactive) | 61.2% | 136% (inactive) | -0.33% (inactive) | 94.5% (inactive) | 3% (inactive) | -2.75% (inactive) | -8.86% (inactive) | 0.57% (inactive) | 107% (inactive) | -0.17 (inactive) | 9% (inactive) | -3.28% (inactive)
